Screens (PubChem)
Yp Topo-I inh: Yersinia pestis topoisomerase I inhibitors, primary screen, biochemical, cleavage product accumulation, plate reader, single point; hit rate 0.064% among 360,000; AID 504884, 2011; Y. pestis Topo-I cleavage product accumulation; activity, % at 10 µM; in the data active = activity above about 50%, passing the limit was not always enough
Mtb betalactam: beta-lactam sensitization of Mtb H37Rv, H37Rv | inhibition, % at 25 µM | AID 434955, 2010 | M. tuberculosis H37Rv growth with meropenem, percent inhibition | hit rate 0.27% among 330,000; call rule not given here;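 note: growth measured after seven days incubation then overnight dye step; 0% = bacteria only wells and 100% = bacteria with antibiotic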
CCHF vOTU inh-1: CCHFV vOTU protease inhibitors, primary screen, biochemical, Pep-AMC substrate, fluorescence; inhibition, % at 11.5 µM; hit rate 0.55% among 370,000; Crimean-Congo hemorrhagic fever virus L polyprotein viral ovarian tumor (vOTU) protease …; note: 0% = vehicle wells with enzyme and 100% = no enzyme wells
RecA splice inh: Mtb RecA intein splicing inhibitors, primary screen, biochemical, fluorescence, HTS; cell-free RecA intein splicing; inhibition, % (test concentration not listed); hit rate 0.75% among 290,000; AID 2221, 2009; in the data active = inhibition above about 30%;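 note: 0% = vehicle wells and 100% = reference inhibitor control wells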
BJeLR lethal: MLPCN primary cell-based screen for lethality selective to Ras in HRASV12 cells | BJeLR (HRASV12) viability, CellTiter-Glo ATP luminescence, 48 h | inhibition, % (test concentration not listed) | hit rate 0.17% among 300,000; in the data active = inhibition above about 50%
Mtb BioA inh: M. tuberculosis BioA enzyme inhibitors, primary screen, biochemical, plate reader, single point, HTS. hit rate 0.096% among 360,000. 7,8-diaminopelargonic acid synthase BioA (Mycobacterium tuberculosis). inhibition, % at 9.99 µM. AID 602481, 2012. purified M. tuberculosis BioA enzyme; in the data active = inhibition above about 40%
CCHF vOTU inh-2: CCHFV vOTU protease inhibitors, confirmation, biochemical, Pep-AMC substrate, fluorescence; shares compounds with CCHF vOTU inh-1; Recombinant CCHFV vOTU; inhibition, % at 11.5 µM; hit rate 17% among 1,900; AID 686976, 2013
Numbers without * were called inactive; . = no result shown; ! = not active in a repeat. Rows were chosen to be rich in hits. Some 1.1% of all compounds tested hit in one or more screens of this group. Cut-off read from the data, not from the text of the source, unless noted: active = inhibition above about 30%; inactive = the rest.

SMILES | Yp Topo-I inh | Mtb betalactam | CCHF vOTU inh-1 | RecA splice inh | BJeLR lethal | Mtb BioA inh | CCHF vOTU inh-2
Cc1c(Cl)cnc(NC(=O)COC(=O)c2ccc([N+](=O)[O-])s2)c1Cl | -8 | 31 | 74* | 7 | -7 | -1 | 74*
Cc1nnc(N/N=C/c2cc([N+](=O)[O-])c(N3CCC(C)CC3)cc2N2CCC(C)CC2)n1N | 13 | 97 | 96* | 21 | -1 | -2 | -3
CCCCCCC[C@@H](C/C=C/CCC(=O)N(C)C/C(=C/Cl)C/C(=C\C(=O)N1C[C@H](O)CC1=O)OC)OC | 26 | -7 | 31* | . | . | 0 | 13
CCCCCCCCN1C(=O)[C@@H](CC(=O)NCC2CCCCC2)C[C@@]2(C(=O)OC)C1=C[C@H](COCc1ccccc1)O[C@@H]2C | . | . | 31* | . | . | . | 0
CCCCCCCCN1C(=O)[C@H](CC(=O)N2CCN(C(=O)C3CC3)CC2)C[C@@]2(C(=O)OC)CC(C)(C)CC=C12 | . | . | 31* | . | . | . | 19
Cn1cccc1CC(=O)N/N=C/C(Cl)=C/c1ccccc1 | -7 | 3 | -1 | 3 | 5 | . | .
CCN(C(=O)CCc1cn(CC)c2ccccc12)c1ccc(Oc2cccnc2)cc1 | . | . | 31* | . | . | . | -3
CCCCCC(=O)N1C[C@H](n2cc(COC(=O)c3ccccc3)nn2)[C@@H](O)C[C@@H]1c1ccc(C)cc1 | 34 | . | 35* | . | . | 0 | 4
CCOc1cc(C(N)=O)cc(Br)c1OC | -5 | -7 | 1 | -3 | 17 | -3 | .
COc1ccc(/C=N/Nc2ncnc(Cl)c2N)cc1OC | -3 | -3 | -2 | -2 | -5 | 14 | .
O=C(N=C1c2ccccc2CN1c1ccccc1)c1cccc([N+](=O)[O-])c1 | -3 | -10 | 30* | 5 | 1 | . | -12
C[C@@H]1CN([C@H](C)CO)S(=O)(=O)c2ccc(-c3cccnc3)cc2O[C@@H]1CN(C)C(=O)NC1CCCCC1 | . | . | . | . | . | 0 | .
CCc1nnc(N/N=C/c2ccc(N3CCC(C)CC3)c([N+](=O)[O-])c2)n1N | -11 | 99 | 88* | 27 | 5 | . | -5
CCOC(=O)c1cnc(Nc2ccccc2)nc1C(F)(F)F | -2 | -1 | 34* | 1 | 2 | . | -4
COc1ccc2ccccc2c1C1CC(=O)N2CN(Cc3ccco3)CSC2=C1C#N (stereo unspecified) | 1 | -4 | 33* | 4 | -8 | -1 | 22
O=C(Oc1ccc2[nH]cc(CCN3C(=O)c4ccccc4C3=O)c2c1)c1ccco1 | -9 | 10 | 36* | 4 | -5 | . | -24
COc1ccc(OC)c(NC(=O)C(=O)NNC(=O)COc2ccc(Br)cc2C)c1 | 4 | 81 | 2 | -3 | 1 | . | .
C[C@H](CO)N1C[C@H](C)[C@@H](CN(C)Cc2ccc3c(c2)OCO3)Oc2ccc(NC(=O)CCN3CCOCC3)cc2C1=O | . | . | . | . | . | -1 | .
CCN(CC)C(=O)CN(c1cc2c(cc1OC)oc1ccccc12)S(=O)(=O)c1ccc(C)cc1 | -1 | 2 | 30* | 8 | -4 | -3 | -23
O=c1oc(-c2ccccc2)cc2ccccc12 | -7 | . | -14 | . | . | 0 | .
OC(c1ccccc1)(c1ccccc1)C1CCN(CCCOc2cccc(Cl)c2)CC1 | . | . | 37* | . | . | . | -1
COc1ccc(-c2cc3nc4n(c(=O)c3s2)CCC4)cc1 | 1 | 4 | -92 | -2 | 25 | -1 | .
CN(C)C(=O)c1ccc(-c2cccc(-c3nc(C(=O)NC4CCC4)cc4c3[C@H](CCO)N([S@@](=O)C(C)(C)C)C4)c2)cc1 | . | . | . | . | . | 2 | .
O=C(NCc1ccc(OC(F)(F)F)cc1)C1CC(c2ccccc2C(F)(F)F)=NO1 (stereo unspecified) | 9 | 1 | 37* | 0 | -2 | 0 | 5
Cc1c(P(=S)(c2ccccc2)c2ccccc2)[n+]2ccccc2n1C/C=C/c1ccccc1 | 7 | . | 30* | . | . | 11 | -33
CCN(C(C)=O)c1cnc(C=NNC(N)=S)c2ccccc12 | 7 | . | 9 | . | . | . | .
O=C(Cn1cnc2ccccc2c1=O)NCCC(=O)Nc1ccc(F)cc1 | 5 | 2 | 56* | -2 | -7 | -1 | -16
